This is an account of results in PubChem BioAssay (NCI).

The panel holds about 83,000 compounds, 20% with a hit somewhere; the sample as a whole holds those more often.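 A percent growth of 40 corresponds to 60% growth inhibition; 0 means no net growth; -100 means all cells died. Active threshold: below 10.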 Values without a mark were called inactive. Active and inactive are the calls of the source.

Common to all, as to experiment: NCI-60 one-dose screen, 48 h (100 = growth as untreated, 0 = no growth, -100 = all killed)
Holding throughout (settings): 10 µM unless noted

Assay [1] has as its system SR leukemia.
Assay [2] has as its system RPMI-8226 leukemia.
Assay [3] relates to OVCAR-8 ovarian.
Assay [4] deals with OVCAR-5 ovarian.
Assay [5] relates to OVCAR-4 ovarian.
Assay [6] has as its system SK-OV-3 ovarian.
Assay [7] deals with OVCAR-3 ovarian.
Assay [8] concerns HS 578T breast.
The test system of assay [9] is NCI/ADR-RES ovarian.
The subject of assay [10] is IGROV1 ovarian.

With `c1ccc(N2N=C(c3cccc(Nc4ccncc4)c3)CC2c2ccc3c(c2)OCO3)cc1` (stereo unspecified), the growth in [1] was 4.46% (active); in assay [2] it was 2.64% (active); in assay [3], 21.7%; in assay [4], 43.7%; in [5] it was 33.6%; in [6], 22.1%. In addition, the growth in [7] is 7.28% (active); in [8] it was 23.8%; in assay [9] it was -1.79% (active).

`CCSc1ccc2c(c1)N(CCCN1CCN(C)CC1)c1ccccc1S2`: the growth in assay [1] is -15% (active); in assay [2], 32.1%; in assay [3], 76.3%; in assay [4], 70%; in [5] it was 61.2%; in assay [6] it was 78.7%. Further, the results for the growth in [7], in assay [8] and in assay [9] were 58.2%, 61.4% and 60.8%, respectively.

Take `O=C(OC(OC(=O)c1cc(Cl)cc(Cl)c1)c1cccc2ccccc12)c1ccccc1` (stereo unspecified): the growth in [1] is 94.5%; in assay [2], 98%; in assay [3], 93.7%; in assay [4], 105%; in assay [5], 103%; in [6], 101%. For the same compound, the growth in assay [7] is 97.6%; in assay [8], 98.2%; in assay [9] it was 99.7%.

As for `CCc1nc(C)cn1C(=O)OCc1nc2nc(Cl)nc(N3CCOCC3)c2[nH]1`, the growth in [1] was -16.1% (active); in [2] it was -33.1% (active); in assay [3] it was -13.7% (active); in [4], -48.9% (active); in assay [5], -33.9% (active); in assay [6], 70%. The growth is -6.6% (active) in assay [8] and 2.83% (active) in assay [9].

As for `C=C(C)[C@H]1CC/C(C)=C/CC[C@]2(C)O[C@H]2CC/C(COC(=O)[C@@H](OC(C)=O)[C@H](NC(=O)c2ccccc2)c2ccccc2)=C\[C@@H]1O`, the growth in [1] was 51.2%; in assay [2] it was 54.8%; in assay [3] it was 93.9%; in [4] it was 106%; in [5], 85.7%; in [6], 94.1%. For the same compound, the growth in assay [7] is 104%; in assay [8], 91%; in [9] it was 88.1%.

As to `Cc1cc(NC(=O)c2cnc(N3CCN(CCOCCOCCOCCOCCC(=O)N[C@H](C(=O)N4C[C@H](O)C[C@H]4C(=O)N[C@@H](C)c4ccc(-c5scnc5C)cc4)C(C)(C)C)CC3)cn2)c2ncccc2c1`, the growth is 7.46% (active) in assay [1]; -26.5% (active) in assay [2]; 20.7% in assay [3]; 80.4% in assay [4]; 14.7% in assay [5]; 63.9% in [6]. Besides, the results for the growth in assay [7], in assay [8] and in assay [9] were -30.8% (active), 6.9% (active) and 90.5%, respectively.

Regarding `Fc1cc(C2=NNC(c3ccc[nH]3)C2)ccc1-n1ccc(C(F)(F)F)n1` (stereo unspecified), the growth is 77.9% in assay [1]; 0.914% (active) in assay [2]; 89% in assay [3]; 96.7% in assay [4]; 93.6% in assay [5]; 90% in assay [10]. For the same compound, the growth in assay [7] was 85.6%; in [8] it was 103%; in assay [9], 90.6%.

As to `NC(=O)C1(N2CCCCC2)CCN(CCCC(=O)c2ccc(F)cc2)CC1`, the growth is 11.4% in assay [1]; 29.5% in [2]; 51.1% in [3]; 72.7% in assay [4]; 59.8% in assay [5]; 62.6% in assay [10]. In addition, the growth in [7] is -14.7% (active); in [8], -2.41% (active); in assay [9] it was 100%.

Consider `COc1cc(/C=C/C(=O)c2c(C)oc3nc[nH]c(=O)c23)ccc1O`, for which the growth in assay [1] was 126%; in [2] it was 122%; in assay [3] it was 103%; in [4], 96.5%; in [5], 101%; in assay [10] it was 100%. The growth was 108% in assay [7], 93% in [8] and 101% in assay [9].

Consider `COc1cccc2c1C(=O)c1c(O)c3c(c(O)c1C2=O)C[C@@](O)(C(=O)CO)C[C@@H]3O[C@H]1C[C@H](N)[C@@H](O)[C@H](C)O1`, for which the growth in [1] was -2.27% (active); in assay [2], 6.05% (active); in [3], 7.14% (active); in assay [4] it was 15.2%; in assay [5] it was 7.72% (active); in assay [10], 18.4%. Further, the growth in assay [7] is -0.462% (active); in [8], -18.2% (active); in [9], 70.5%.

`COC(=O)C(c1ccccc1)C(CC(=O)c1ccccc1)c1ccccc1` (stereo unspecified): the growth in [1] is 87.5%; in assay [2], 71.1%; in assay [3], 102%; in assay [4], 93.3%; in [6], 31.8%; in [7] it was 81.3%. Further, the figures for the growth in [8] and in [9] were 102% and 83.5%, respectively.

Take `O=C(/C=C/c1ccc[nH]1)c1ccc(-n2ccc(C(F)(F)F)n2)cc1`: the growth in [1] is 28.4%; in assay [2], -19.3% (active); in assay [3], 88%; in assay [4], 89%; in [5], 97.7%; in [10] it was 103%. Also, the growth in [7] was 0.498% (active); in assay [9], 88.3%.

For `OC1(c2ccc(Cl)c(C(F)(F)F)c2)CCN(CCCC(c2ccc(F)cc2)c2ccc(F)cc2)CC1`, the growth in [1] was -44.2% (active); in [2] it was -22% (active); in assay [3] it was -71.7% (active); in assay [4] it was -46.9% (active); in assay [5], -10.8% (active); in [10] it was -57.2% (active). For the same compound, the growth was -99.9% (active) in assay [7], -47% (active) in assay [8] and -59.8% (active) in assay [9].

As for `CC(=O)c1c[nH]c2ccc(-c3ccnc(Nc4ccc(NC(=O)C5CCCC5)c(CN5CCOCC5)c4)n3)cc12`, the growth in assay [1] is 3.58% (active); in assay [2], -42.2% (active); in assay [3], 7.02% (active); in assay [4], -11.6% (active); in assay [5], -14% (active); in assay [10], -14.8% (active). For the same compound, the growth was -27.7% (active) in assay [8] and -4.77% (active) in assay [9].

`CC(C)Cc1ccc(C(C)C(=O)NCc2c[nH]c3ccc(Cl)cc23)cc1` (stereo unspecified): the growth in assay [1] was 80.5%; in assay [2], 78.5%; in assay [3] it was 93.4%; in [4], 98.9%; in [5], 88%; in assay [10], 86.9%. In addition, the growth in [7] was 95.5%; in assay [8], 82.8%; in [9], 92.5%.
